Our source for the binding signal and Kd values is paper PMC5913336, “True equilibrium measurement of transcription factor-DNA binding affinities using automated polarization microscopy”.

pKd: −log10 of the molar value. A value given as a limit tells only on which side of the number the result lay.

The target in this test is Ttk-PF (Drosophila melanogaster, UniProt P17789 499-564). In words: FP; 33 mM phosphate pH 7.0, 90 mM NaCl, 0.01% Tween 20, 0.1 mM DTT, 0.5% agarose; room temperature. Conditions: dsDNA, one strand shown.
For the sequence TCGCCAGGAAAAC, the binding signal is 13.5 Kd / Kd of best base at the position.
For TCGCCCGGATAAC, the binding signal is > 208 Kd / Kd of best base at the position.
For the sequence TCGTCAGGATAAC, the binding signal is > 208 Kd / Kd of best base at the position.
The same measure, in the same setting: for TCGCCAGGATGAC the value was 3.28 Kd / Kd of best base at the position; for TCGCCAGGGTAAC, 8.56 Kd / Kd of best base at the position; for TCTCCAGGATAAC, 3.54 Kd / Kd of best base at the position.
In the case of TTGCCAGGATAAC, the binding signal was 1.71 Kd / Kd of best base at the position.
Same read-out and setting: under TCGCCGGGATAAC stands > 208 Kd / Kd of best base at the position; under TCGGCAGGATAAC, 1.42 Kd / Kd of best base at the position; under ACGCCAGGATAAC, 2.88 Kd / Kd of best base at the position.
With TCGCCAGCATAAC, the binding signal was 5.81 Kd / Kd of best base at the position.
Still for that read-out and setting: under TCGCCAGGATATC stands 1.65 Kd / Kd of best base at the position; under TCGCCAGAATAAC, > 208 Kd / Kd of best base at the position; under TCGCCAAGATAAC, 124 Kd / Kd of best base at the position.
With TCGCCAGTATAAC, the binding signal is > 208 Kd / Kd of best base at the position.
In the case of TCGACAGGATAAC, the binding signal was 26.7 Kd / Kd of best base at the position.
Take TCGCCTGGATAAC: the binding signal is > 208 Kd / Kd of best base at the position.
On to TCGCCAGGCTAAC, for which the binding signal was 5.16 Kd / Kd of best base at the position.
Still for that read-out and setting: for TAGCCAGGATAAC the value was 1.69 Kd / Kd of best base at the position.
Take CCGCCAGGATAAC: the binding signal is 3.01 Kd / Kd of best base at the position.
With TCGCCACGATAAC, the binding signal was > 208 Kd / Kd of best base at the position.
As to TCGCCAGGTTAAC, the binding signal was 12.8 Kd / Kd of best base at the position.
In the case of TCGCCAGGATAAG, the binding signal is 1.76 Kd / Kd of best base at the position.
Take TCGCCAGGATAAA: the binding signal was 1.28 Kd / Kd of best base at the position.
With TCGCAAGGATAAC, the binding signal is > 208 Kd / Kd of best base at the position.
As to TCGCCAGGATAGC, the binding signal is 1 Kd / Kd of best base at the position.
Take TCGCGAGGATAAC: the binding signal was 67.2 Kd / Kd of best base at the position.
Same read-out and setting: under TCGCCAGGATACC stands 3.82 Kd / Kd of best base at the position; under TCCCCAGGATAAC, 2.9 Kd / Kd of best base at the position; under TGGCCAGGATAAC, 2.43 Kd / Kd of best base at the position.
Take TCGCCAGGAGAAC: the binding signal is 8.25 Kd / Kd of best base at the position.
As for TCACCAGGATAAC, the binding signal was 5.13 Kd / Kd of best base at the position.
TCGCTAGGATAAC: the binding signal was > 208 Kd / Kd of best base at the position.
Consider TCGCCAGGATTAC, for which the binding signal was 1.69 Kd / Kd of best base at the position.
Consider TCGCCAGGATCAC, for which the binding signal was 7.79 Kd / Kd of best base at the position.
TCGCCATGATAAC: the binding signal is > 208 Kd / Kd of best base at the position.
In the case of TCGCCAGGACAAC, the binding signal is 12.9 Kd / Kd of best base at the position.
A word on the pKd: it is the negative decadic logarithm of the Kd, by convention in mol/L. Read a low pKd as a large Kd. As to TCGCCAGGATAAC, the pKd was around 7.32.
As for TCGCCAGGATAAT, the binding signal was 1.84 Kd / Kd of best base at the position.
